Source: the supplement of paper PMC12819154, “High-throughput peptide-centric local stability assay extends protein–ligand identification to membrane proteins, tissues and bacteria” (Nature Structural & Molecular Biology, 2025)

Each target was assayed with CN[C@@H]1C[C@H]2O[C@@](C)([C@@H]1OC)n1c3ccccc3c3c4c(c5c6ccccc6n2c5c31)C(=O)NC4 [staurosporine] (assay: log2 fold change of tryptic peptide abundance, ligand vs vehicle (limited proteolysis) (log2 ratio); higher = more trypsin-susceptible (destabilized)). Details: ligand concentration: 20 uM; sample: K562 cleared lysate; digestion: 4 min, 22 C (HT-PELSA RT4min, Orbitrap Astral).

Sequence of UniProt P30291 (P30291 whole entry, looked up): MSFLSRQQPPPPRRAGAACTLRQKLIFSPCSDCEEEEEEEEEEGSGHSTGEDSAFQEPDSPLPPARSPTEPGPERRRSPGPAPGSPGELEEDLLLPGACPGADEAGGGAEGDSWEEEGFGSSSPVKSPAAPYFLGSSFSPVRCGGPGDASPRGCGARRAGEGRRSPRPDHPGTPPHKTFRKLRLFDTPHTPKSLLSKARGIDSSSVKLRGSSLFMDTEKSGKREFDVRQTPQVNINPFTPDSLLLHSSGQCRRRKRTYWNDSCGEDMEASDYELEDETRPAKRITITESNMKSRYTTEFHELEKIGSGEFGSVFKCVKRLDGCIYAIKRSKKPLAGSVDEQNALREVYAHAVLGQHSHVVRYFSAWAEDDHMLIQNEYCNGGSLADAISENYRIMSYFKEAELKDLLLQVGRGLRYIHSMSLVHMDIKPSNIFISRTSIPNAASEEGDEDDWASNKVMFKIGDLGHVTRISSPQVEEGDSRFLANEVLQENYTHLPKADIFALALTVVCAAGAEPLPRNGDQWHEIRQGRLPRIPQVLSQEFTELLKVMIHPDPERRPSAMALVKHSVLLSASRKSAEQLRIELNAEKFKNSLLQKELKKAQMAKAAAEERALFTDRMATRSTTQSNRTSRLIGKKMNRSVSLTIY
Sequence of UniProt P27708 (P27708 whole entry): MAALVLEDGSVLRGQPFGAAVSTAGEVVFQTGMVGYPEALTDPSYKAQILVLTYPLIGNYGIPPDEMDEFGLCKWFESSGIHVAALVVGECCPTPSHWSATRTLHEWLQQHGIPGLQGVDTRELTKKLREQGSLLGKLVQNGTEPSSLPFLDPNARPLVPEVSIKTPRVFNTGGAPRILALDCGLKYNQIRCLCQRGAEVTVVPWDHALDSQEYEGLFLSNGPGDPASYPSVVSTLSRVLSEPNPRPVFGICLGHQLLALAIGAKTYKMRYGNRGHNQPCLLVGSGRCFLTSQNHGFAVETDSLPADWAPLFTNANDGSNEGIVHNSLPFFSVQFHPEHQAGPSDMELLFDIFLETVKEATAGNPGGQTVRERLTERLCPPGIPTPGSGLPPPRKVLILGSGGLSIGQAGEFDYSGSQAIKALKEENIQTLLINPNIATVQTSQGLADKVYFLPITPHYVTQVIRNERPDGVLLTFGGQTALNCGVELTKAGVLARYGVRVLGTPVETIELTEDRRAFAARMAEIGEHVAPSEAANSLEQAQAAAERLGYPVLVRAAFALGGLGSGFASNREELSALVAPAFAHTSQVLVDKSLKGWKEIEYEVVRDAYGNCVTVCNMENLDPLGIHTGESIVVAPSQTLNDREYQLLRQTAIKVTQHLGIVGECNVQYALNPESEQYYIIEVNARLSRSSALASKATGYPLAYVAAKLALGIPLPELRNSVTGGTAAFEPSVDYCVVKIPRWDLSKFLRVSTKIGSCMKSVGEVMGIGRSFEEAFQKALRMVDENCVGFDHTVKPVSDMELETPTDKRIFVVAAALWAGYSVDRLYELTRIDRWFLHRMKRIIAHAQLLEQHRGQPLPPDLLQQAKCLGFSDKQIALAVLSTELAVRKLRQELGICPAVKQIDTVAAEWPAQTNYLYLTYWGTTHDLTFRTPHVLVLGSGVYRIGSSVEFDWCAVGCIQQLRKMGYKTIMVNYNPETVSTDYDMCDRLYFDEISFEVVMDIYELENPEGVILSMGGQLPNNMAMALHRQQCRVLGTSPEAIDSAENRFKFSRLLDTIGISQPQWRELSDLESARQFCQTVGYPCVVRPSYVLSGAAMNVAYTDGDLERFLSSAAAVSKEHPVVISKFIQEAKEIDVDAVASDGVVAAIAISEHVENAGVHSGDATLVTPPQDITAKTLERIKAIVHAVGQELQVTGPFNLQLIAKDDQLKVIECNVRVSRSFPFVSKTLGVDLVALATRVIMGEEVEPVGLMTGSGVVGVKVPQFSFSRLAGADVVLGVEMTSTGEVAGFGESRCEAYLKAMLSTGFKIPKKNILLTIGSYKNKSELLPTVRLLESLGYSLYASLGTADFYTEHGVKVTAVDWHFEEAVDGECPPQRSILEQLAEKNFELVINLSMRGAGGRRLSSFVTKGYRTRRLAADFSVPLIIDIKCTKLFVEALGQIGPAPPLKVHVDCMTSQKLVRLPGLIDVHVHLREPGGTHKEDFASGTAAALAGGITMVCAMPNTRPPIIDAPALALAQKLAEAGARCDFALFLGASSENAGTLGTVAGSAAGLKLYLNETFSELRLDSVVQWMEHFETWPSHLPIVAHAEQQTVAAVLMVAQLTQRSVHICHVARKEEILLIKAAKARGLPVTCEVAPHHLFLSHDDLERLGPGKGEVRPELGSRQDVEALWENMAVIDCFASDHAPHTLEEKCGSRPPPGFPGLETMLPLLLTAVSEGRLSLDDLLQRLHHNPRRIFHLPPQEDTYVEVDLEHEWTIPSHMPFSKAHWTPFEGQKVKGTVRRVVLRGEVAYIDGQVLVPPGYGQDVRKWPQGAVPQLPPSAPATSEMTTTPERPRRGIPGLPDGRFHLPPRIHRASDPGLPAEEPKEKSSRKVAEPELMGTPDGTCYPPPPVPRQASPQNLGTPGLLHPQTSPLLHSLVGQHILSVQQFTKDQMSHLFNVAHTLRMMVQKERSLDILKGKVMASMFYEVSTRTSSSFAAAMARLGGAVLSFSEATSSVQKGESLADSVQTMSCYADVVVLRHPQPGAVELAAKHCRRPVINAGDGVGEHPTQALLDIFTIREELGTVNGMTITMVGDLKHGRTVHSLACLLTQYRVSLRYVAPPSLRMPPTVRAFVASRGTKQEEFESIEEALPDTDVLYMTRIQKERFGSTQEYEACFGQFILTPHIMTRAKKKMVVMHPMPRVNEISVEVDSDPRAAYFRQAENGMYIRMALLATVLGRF
Sequence of UniProt Q16629 (Q16629 whole entry): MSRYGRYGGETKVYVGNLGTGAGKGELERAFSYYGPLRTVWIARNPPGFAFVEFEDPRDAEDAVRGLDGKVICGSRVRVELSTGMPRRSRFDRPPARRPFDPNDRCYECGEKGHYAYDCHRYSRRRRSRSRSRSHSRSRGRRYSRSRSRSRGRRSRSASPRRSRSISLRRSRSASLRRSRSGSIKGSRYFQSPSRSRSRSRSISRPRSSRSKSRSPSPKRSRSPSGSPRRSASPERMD
Sequence of UniProt Q9BZF3 (Q9BZF3 whole entry): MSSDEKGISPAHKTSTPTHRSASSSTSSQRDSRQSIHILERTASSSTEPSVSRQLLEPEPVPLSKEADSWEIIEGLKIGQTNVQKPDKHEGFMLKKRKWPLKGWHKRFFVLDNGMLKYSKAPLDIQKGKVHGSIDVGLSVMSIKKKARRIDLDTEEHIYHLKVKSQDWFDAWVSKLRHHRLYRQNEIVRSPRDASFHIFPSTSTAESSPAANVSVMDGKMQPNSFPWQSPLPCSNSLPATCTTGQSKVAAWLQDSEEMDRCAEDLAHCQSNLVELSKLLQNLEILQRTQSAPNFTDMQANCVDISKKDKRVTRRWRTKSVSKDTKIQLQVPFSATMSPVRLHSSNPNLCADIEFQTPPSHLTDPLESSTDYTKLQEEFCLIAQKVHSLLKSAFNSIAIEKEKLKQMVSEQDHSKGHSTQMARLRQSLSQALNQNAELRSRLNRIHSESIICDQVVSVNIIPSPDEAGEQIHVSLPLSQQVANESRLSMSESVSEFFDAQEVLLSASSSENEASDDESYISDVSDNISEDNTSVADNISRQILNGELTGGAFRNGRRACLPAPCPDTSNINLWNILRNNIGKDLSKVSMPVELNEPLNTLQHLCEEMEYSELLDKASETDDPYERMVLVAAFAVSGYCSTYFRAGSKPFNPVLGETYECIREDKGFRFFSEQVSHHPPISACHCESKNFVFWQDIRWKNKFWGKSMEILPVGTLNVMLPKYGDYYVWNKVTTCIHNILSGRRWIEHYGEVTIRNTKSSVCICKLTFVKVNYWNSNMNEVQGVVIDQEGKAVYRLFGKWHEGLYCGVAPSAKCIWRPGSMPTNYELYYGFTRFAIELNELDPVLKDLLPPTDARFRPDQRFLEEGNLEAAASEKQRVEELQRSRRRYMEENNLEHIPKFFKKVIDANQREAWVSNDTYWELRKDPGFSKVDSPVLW
Sequence of UniProt P25098 (P25098 whole entry): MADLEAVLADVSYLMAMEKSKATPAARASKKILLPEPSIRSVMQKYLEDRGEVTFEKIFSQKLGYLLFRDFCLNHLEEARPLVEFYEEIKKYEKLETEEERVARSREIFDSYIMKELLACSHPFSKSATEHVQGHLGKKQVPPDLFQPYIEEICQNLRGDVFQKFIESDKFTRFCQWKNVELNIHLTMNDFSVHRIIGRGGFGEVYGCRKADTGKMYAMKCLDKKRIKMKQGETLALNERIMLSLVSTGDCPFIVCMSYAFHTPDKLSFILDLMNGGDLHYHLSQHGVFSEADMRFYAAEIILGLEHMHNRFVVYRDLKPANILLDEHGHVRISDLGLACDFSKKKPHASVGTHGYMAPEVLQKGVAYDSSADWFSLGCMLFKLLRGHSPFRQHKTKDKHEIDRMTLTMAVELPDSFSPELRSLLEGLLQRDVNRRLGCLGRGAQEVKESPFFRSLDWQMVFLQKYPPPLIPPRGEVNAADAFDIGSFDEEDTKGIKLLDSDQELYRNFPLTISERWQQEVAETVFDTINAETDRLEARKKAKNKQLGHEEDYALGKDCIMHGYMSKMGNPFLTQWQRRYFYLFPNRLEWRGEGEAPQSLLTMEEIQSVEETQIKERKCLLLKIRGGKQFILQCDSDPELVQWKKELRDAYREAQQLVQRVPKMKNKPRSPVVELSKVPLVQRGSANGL
Sequence of UniProt Q15759 (Q15759 whole entry): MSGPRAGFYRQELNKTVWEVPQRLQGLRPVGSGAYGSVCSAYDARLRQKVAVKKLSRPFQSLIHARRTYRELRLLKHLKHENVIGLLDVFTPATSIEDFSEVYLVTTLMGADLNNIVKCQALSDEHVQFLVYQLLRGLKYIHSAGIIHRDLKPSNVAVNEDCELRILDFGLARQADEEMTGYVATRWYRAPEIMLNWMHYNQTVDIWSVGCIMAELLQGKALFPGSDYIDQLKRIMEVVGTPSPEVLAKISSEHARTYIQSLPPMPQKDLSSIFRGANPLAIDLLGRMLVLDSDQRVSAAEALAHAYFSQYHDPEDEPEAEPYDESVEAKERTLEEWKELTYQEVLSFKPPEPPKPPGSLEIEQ

Target	log2 fold change
CCNL2 (peptide sequence: HSMEHVSMACVHLASK, peptide start residue: 118) (UniProt Q96S94)	-1.06
HAT1 (peptide sequence: CNTNTAIELK, peptide start residue: 27) (UniProt O14929)	0.602
MAP3K4 (peptide sequence: DFLSHCLESDPK, peptide start residue: 1576) (UniProt Q9Y6R4)	-1.49
UniProt Q9UBS0 (peptide sequence: HPFIVELAYAFQTGGK, peptide start residue: 128)	-0.89
RIPK2 (peptide sequence: KTEYPDVAWPLR, peptide start residue: 110) (UniProt O43353)	-0.494
UniProt Q16629 (peptide sequence: YFQSPSR, peptide start residue: 189)	1.29
PARK7 (peptide sequence: VTVAGLAGKDPVQCSR, peptide start residue: 33) (UniProt Q99497)	0.199
OSBPL6 (peptide sequence: NFVFWQDIR, peptide start residue: 687) (UniProt Q9BZF3)	-1.81
MASTL (peptide sequence: IAVPKPPSIEEFSIVKPISR, peptide start residue: 24) (UniProt Q96GX5)	-1.05
UniProt Q00537 (peptide sequence: LGEGTYATVYK, peptide start residue: 171)	-2.88
WEE1 (peptide sequence: FLANEVLQENYTHLPK, peptide start residue: 482) (UniProt P30291)	-1.01
UniProt P49674 (peptide sequence: FDDKPDYSYLR, peptide start residue: 260)	-0.398
UniProt Q16513 (peptide sequence: HPFLVNLFACFQTK, peptide start residue: 717)	-2.07
CAMKK2 (peptide sequence: FYFQDLIK, peptide start residue: 291) (UniProt Q96RR4)	-2.2
CAD (peptide sequence: FLSSAAAVSKEHPVVISK, peptide start residue: 1110) (UniProt P27708)	-0.418
UniProt Q13131 (peptide sequence: VGKHELTGHK, peptide start residue: 43)	-5
UniProt P45984 (peptide sequence: DLKPSNIVVK, peptide start residue: 151)	-2.08
UniProt P25098 (peptide sequence: DLKPANILLDEHGHVR, peptide start residue: 317)	-0.579
PAK2 (peptide sequence: MTDEEIMEK, peptide start residue: 227) (UniProt Q13177)	-2.15

Target	log2 fold change
UniProt Q6ICG6 (peptide sequence: KAAEPEVEVEVYRR, peptide start residue: 72)	-1.02
EIF2AK4 (peptide sequence: DLKPVNIFLDSDDHVK, peptide start residue: 848) (UniProt Q9P2K8)	-1.33
EIF2B1 (peptide sequence: VAQTGQDLK, peptide start residue: 259) (UniProt Q14232)	0.366
UniProt Q9NSY1 (peptide sequence: DGVNVVEEEIKK, peptide start residue: 212)	-4.3
PNPO (peptide sequence: SSQIGAVVSHQSSVIPDR, peptide start residue: 164) (UniProt Q9NVS9)	1.66
USP28 (peptide sequence: FVDPSAALDLLK, peptide start residue: 232) (UniProt Q96RU2)	0.578
ULK1 (peptide sequence: LFLQQIAGAMR, peptide start residue: 117) (UniProt O75385)	-1.62
CLIC1 (peptide sequence: IGNCPFSQR, peptide start residue: 21) (UniProt O00299)	0.243
GTSE1 (peptide sequence: SIPGAAEKPK, peptide start residue: 228) (UniProt Q9NYZ3)	0.58
RPL5 (peptide sequence: GAVDGGLSIPHSTK, peptide start residue: 165) (UniProt P46777)	0.307
SRRM2 (peptide sequence: SLSYSPVER, peptide start residue: 2690) (UniProt Q9UQ35)	0.244
CAMKK1 (peptide sequence: DIKPSNLLLGDDGHVK, peptide start residue: 275) (UniProt Q8N5S9)	-3.71
UniProt Q2VIR3 (peptide sequence: FKNELER, peptide start residue: 69)	0.555
UniProt Q16512 (peptide sequence: IADFGLCK, peptide start residue: 756)	-2.52
UniProt Q9BUB5 (peptide sequence: GLPTPQVLQR, peptide start residue: 382)	0.803
RBM34 (peptide sequence: NGAQIADGFR, peptide start residue: 263) (UniProt P42696)	0.437
MAPK11 (peptide sequence: ILDFGLAR, peptide start residue: 166) (UniProt Q15759)	-1.18
SRPK1 (peptide sequence: HFTEDIQTR, peptide start residue: 507) (UniProt Q96SB4)	-1.75
NEK9 (peptide sequence: TLNIFLTK, peptide start residue: 179) (UniProt Q8TD19)	-0.436
